Sampled rows, rich in hits. Any-hit rate of the full collection: about 10%.
BAZ2B block: BAZ2B (human) inhibition; AlphaScreen BAZ2B-H3K14Ac peptide displacement; Q9UIF8; Potency, µM (highest dose often 114 µM), for inactives: at the top dose activity change, negative = inhibition, most hits filed as inhibitors; actives 4.4% (n = 360,000); also: potency is read from the fitted curve at half-maximal effect; % is scaled to controls: 0 for no effect and ±100 for the full control effect; nearly all actives have a fitted effect of over 60% in size
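AlphaScreen luminescence quantifies BAZ2B engagement of H3K14Ac peptide; the protein and biotinylated peptide are both at 50 nM final, buffer PBS pH 7.4 with 0.01% Tween-20, all steps at room temperature.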
JMJD2A Tudor inh: blocks the human JMJD2A Tudor domain; O75164; actives 4.4% (n = 390,000); AlphaScreen JMJD2A-Tudor / H3K4me3 peptide binding; Potency, µM (series often up to 114 µM), for inactives: at the top dose activity change, negative = inhibition, usual class: inhibitors; also: potency is read from the fitted curve at half-maximal effect; % is scaled to controls: 0 for no effect and ±100 for the full control effect; nearly all actives have a fitted effect of over 50% in size
HP1b binding inh: HP1-beta chromodomain-methylated histone interaction inhibition; P83916; AlphaScreen HP1-beta / biotin-H3K9me3 peptide binding; Potency, µM (titrated, usually from 114 µM), without a hit: top-dose activity change, negative = inhibition, actives largely listed as inhibitors; actives 0.56% (n = 390,000); also: potency is read from the fitted curve at half-maximal effect; nearly all actives have a fitted effect of over 70% in size
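AlphaScreen: HP1-beta (50 nM) preformed 30 min with biotin-H3(1-18)K9me3 peptide (50 nM) in PBS pH 7.4, 0.01% Tween-20. Compound added for 30 min at RT, then streptavidin donor/nickel chelate acceptor beads (10 ug/mL) for 30 min.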
Six1-Eya2 inh: blocks human Six1 binding to Eya2. activity change, % (no concentration beside the values). actives 0.56% (n = 360,000). Q15475+O00167. AlphaScreen GST-Six1/His-Eya2 binding, biochemical; stronger effect = lower value; in the data active = activity change below about -65%; inconclusive = mostly about -30% to -63%; also: % is scaled to controls: 0 for no effect and ±100 for the full control effect
Target sequence (O00167 whole entry, looked up): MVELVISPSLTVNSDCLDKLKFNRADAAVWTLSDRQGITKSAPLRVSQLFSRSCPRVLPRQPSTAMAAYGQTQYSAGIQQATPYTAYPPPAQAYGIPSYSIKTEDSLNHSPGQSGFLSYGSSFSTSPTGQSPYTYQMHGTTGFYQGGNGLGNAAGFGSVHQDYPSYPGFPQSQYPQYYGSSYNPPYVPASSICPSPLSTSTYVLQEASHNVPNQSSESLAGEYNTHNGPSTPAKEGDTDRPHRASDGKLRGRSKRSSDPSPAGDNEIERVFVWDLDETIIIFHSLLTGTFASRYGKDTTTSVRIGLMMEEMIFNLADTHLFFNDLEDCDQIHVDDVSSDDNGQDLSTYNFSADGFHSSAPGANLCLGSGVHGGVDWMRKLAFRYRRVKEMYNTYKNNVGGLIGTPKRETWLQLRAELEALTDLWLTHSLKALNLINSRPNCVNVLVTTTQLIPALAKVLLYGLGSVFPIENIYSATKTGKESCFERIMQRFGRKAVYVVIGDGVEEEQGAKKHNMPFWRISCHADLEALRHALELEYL
Target sequence (Q15475 whole entry, looked up): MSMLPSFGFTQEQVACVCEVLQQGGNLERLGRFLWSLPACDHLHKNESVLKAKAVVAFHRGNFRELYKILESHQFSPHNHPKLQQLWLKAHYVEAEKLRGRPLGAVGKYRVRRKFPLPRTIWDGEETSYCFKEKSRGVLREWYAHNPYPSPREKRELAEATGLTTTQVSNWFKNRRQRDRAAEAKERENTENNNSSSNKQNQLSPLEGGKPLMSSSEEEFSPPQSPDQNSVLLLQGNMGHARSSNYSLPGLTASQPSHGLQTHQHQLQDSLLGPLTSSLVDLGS
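GST-Six1 + His-Eya2 (5X stock: 250/500 nM); Tris pH 8.0, 300 mM NaCl, 0.05% BSA, 0.02% Tween 20; GSH donor/Ni acceptor beads; 1 h 37 °C dark; AlphaScreen readout.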
CtBP-E1A blk: blocks the CtBP interaction with E1A; AlphaScreen GST-E1A/His-CtBP binding, 1536-well; stronger effect = lower value; activity change, % (test concentration not listed); actives 0.49% (n = 340,000); in the data active = activity change below about -65%; inconclusive = mostly about -30% to -63%; also: % is scaled to controls: 0 for no effect and ±100 for the full control effect
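AlphaScreen with 125 nM GST-E1A and 125 nM His-CtBP (5X stocks) in Tris pH 8.0, 300 mM NaCl, BSA, Tween 20, TCEP. Compounds preincubated 2 h at 37 deg C, then glutathione donor/nickel acceptor beads added for 1 h at 37 deg C in dark.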
G9a inh: inhibitors of human histone lysine methyltransferase G9a; G9a H3K9 monomethylation, AlphaScreen, 2 h; Potency, µM (top dose mostly 102 µM), without a hit: at the top dose activity, negative = inhibition, most hits filed as inhibitors; actives 8.8% (n = 350,000); AID 504332; also: potency is read from the fitted curve at half-maximal effect; % is scaled to controls: 0 for no effect and ±100 for the full control effect; nearly all actives have a fitted effect of over 75% in size
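Enzyme 20 nM + cpd, 15 min RT; add b-H3K9 pep 500 nM / SAM 20 uM; 2 h RT; anti-H3K9me1 Ab 0.5 ug/mL + SA donor / anti-rabbit acceptor beads 20 ug/mL each, 10 min; AlphaScreen read.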
An asterisk follows results filed as active; ? = inconclusive; . = no result shown; [ ] = remark or other dose. Unless noted, calls follow the shape of the dose curve; as a rule, active = well fitted inhibition curve with a large enough effect; inconclusive = small, poorly fitted or top-dose-only effect; inactive = no such curve, though single readings can be large or run the other way.

SMILES	BAZ2B block	JMJD2A Tudor inh	HP1b binding inh	Six1-Eya2 inh	CtBP-E1A blk	G9a inh
CCN(CCCNC(=O)CN1N=C(c2ccc(C)cc2)CCC1=O)c1ccccc1	14µM*	56µM*	?	.	.	10µM*
Cc1cc(=O)oc2c(C(=O)/C=C/c3ccccc3)c(O)ccc12	-5%	-16%[11.4 µM]	49%	8	4	-23%[2.33 µM]
Fc1ccc(/C=N/N2CCN(Cc3ccccc3)CC2)cc1	45µM*	?	?	-30	4	79µM*
COc1ccc(C(C)(C)C)cc1NC(=O)C1C2C=CC(C2)C1C(=O)O (stereo unspecified)	-35%	-13%	17%	-1	-7	50µM*
O=c1c2ccccc2c(C=Nc2ccc(Cl)cn2)c(O)n1-c1cc(Cl)ccc1N1CCOCC1	-6%	-1%	18%	-4	0	19%[59 µM]
COc1ccc(N(C(=O)c2snc(C(N)=O)c2N)C(C(=O)NC2CCCC2)c2cccs2)c(OC)c1 (stereo unspecified)	-11%	3%	18%	-4	-22	-4%
CSCCC(NC=C1C(=O)OC(C)(C)OC1=O)C(=O)O (stereo unspecified)	-30%	79µM*	15%	6	5	-11%
CCOC(=O)CSc1nc2c(c(=O)[nH]c(=O)n2C)n1CCc1ccccc1	3%	-8%	19%	0	10	-1%
COc1cccc(CNS(=O)(=O)c2cc(CN3C(=O)c4cccnc4C3=O)ccc2OC)c1	-28%	-18%	25%	-4	.	16%
Cc1ccc(C)c(/C(O)=C2/C(=O)C(=O)N(CCN3CCOCC3)C2c2ccc(C)o2)c1 (stereo unspecified)	-13%	?	35%	4	2	14µM*
C/C(=N\Nc1ccc(F)cc1F)c1ccc(F)cc1	-1%	.	.	.	.	10%[0.501 µM]
CCOc1ccc(C(=S)N2CCCC2)cc1	3%	-5%	17%	1	8	25%[2.33 µM]
Cc1ccc(NC(=O)C2CCCN2S(=O)(=O)c2ccc3nc(-c4ccccc4)[nH]c3c2)cc1C (stereo unspecified)	79µM*	-32%	19%	.	.	-34%[59 µM]
CC(=O)Nc1ccc(SCC(=O)c2cc(C)ccc2C)cc1	-37%	-1%	32%	-7	2	?
Oc1ccccc1-c1nnc2n1CCCCC2	-30%	9%	11%	0	8	?
COc1ccc(/C=N/NC(=O)c2[nH]c3ccc(Br)cc3c2-c2ccccc2)c(C(=O)O)c1OC	50µM*	?	16%[57 µM]	?	?	?
COc1ccc(NC(=O)c2ccc3c(c2)NC(=O)CS3)cc1S(=O)(=O)Nc1ccc(Br)cc1	-30%	-21%	-10%	-2	.	.
CNc1ccccc1C(=O)OC	9%	-20%	47%	3	8	-13%[59 µM]
Cc1cc(C=O)c(C)n1-c1ccc(Oc2ccc([N+](=O)[O-])cn2)cc1	?	-10%	22%	2	-6	6%[59 µM]
CCOC(=O)N1CCN(S(=O)(=O)c2ccc(C(=O)N(CCN(C)C)c3nc4c(C)cccc4s3)cc2)CC1	?	?	-6%	-8	0	45µM*
Cc1c(CNC(=O)C2CC2)c(-n2cccc2)n(Cc2ccccc2)c1C	-1%	-10%	38%	2	.	25%
COc1ccc(C(=O)c2nccc3cc(OC)c(OC)cc23)cc1OC	-34%	-15%	13%	8	-7	-25%[2.33 µM]
CCOc1ccc(/C=N/NS(=O)(=O)c2ccc(C)cc2)cc1OC	-4%	-9%	37%	3	.	?
COC(=O)c1sc2nc(C)c([N+](=O)[O-])c(C)c2c1N	-11%	-15%	35%	-18	-19	14%[59 µM]
CC1(C)CC(=O)C(Sc2ccccc2)=C(O)C1	-12%	3%	59%	51	-4	45µM*
SMILES	BAZ2B block	JMJD2A Tudor inh	HP1b binding inh	Six1-Eya2 inh	CtBP-E1A blk	G9a inh
Cc1ccc(/C=N/N(C)S(=O)(=O)c2ccc(C)cc2)cc1	53%	5%	36%	5	2	53%
O=C1CCCN2N=C(SCC(=O)Nc3ccc(F)cc3F)SC2=N1	1%	-17%	-15%	-5	1	41%
C#CCOCCOCCOCCNc1nc(N2CCN(C(=O)[C@H](CCC(=O)O)n3cc(C(N)CC(C)C)nn3)CC2)nc(N2CCN(C(=O)[C@H](Cc3ccc(O)cc3)n3cc(C(N)[C@H](C)CC)nn3)CC2)n1 (stereo partly specified)	32µM*	.	.	.	.	-140%[59 µM]
CC1N(C)c2cccc3cccc(c23)N1C	50µM*	-32%[57.1 µM]	?	?	-6	2µM*
Cc1c(Cl)c(-c2n[nH]c(=S)n2CC(C)C)nn1C	29%	5µM*	?	-3	1	35µM*
COc1ccc(CCC(=O)NC2CCC(C)CC2)cc1 (stereo unspecified)	-7%	-3%	24%	8	3	-10%
Cc1cc(C)cc(NC(=O)COC(=O)Cn2cnc3c2c(=O)n(C)c(=O)n3C)c1	8%	-10%	?	-2	-3	-14%[59 µM]
CCOC(=O)CSc1ccc(S(=O)(=O)N(CC)CC)cc1[N+](=O)[O-]	-25%	-35%	6%	-8	-2	45µM*
CC(C)c1cc[n+](-c2nc([O-])sc2C=O)cc1	79µM*	35µM*	20%	-11	-9	?
COC(=O)c1sccc1S(=O)(=O)N(CC(=O)Nc1c(C)cccc1C)c1ccc(C)c(C)c1	-4%	-11%	43%	.	.	3%[59 µM]
O=C1CCC[C@@H]2Cc3[nH]c4c(Cl)ccc(Cl)c4c3[C@@H]3CCN1[C@H]23	-11%	-30%	-10%	-1	-2	50µM*
COc1ccc2[nH]c(C)c(C(=O)CN3CCN(C(=O)c4ccco4)CC3)c2c1	1%	-17%	16%	-1	1	50µM*
CCOc1ccc(NC(=S)N(CCN2CCOCC2)Cc2ccc3c(c2)CCCN3CC)cc1	11µM*	35µM*	?	?	-14	28µM*
CN(CC(=O)Nc1cccc(F)c1)C(=O)c1ccc(N2CCCCCC2)c([N+](=O)[O-])c1	?	?	?	-23	-15	?
COc1ccc(NC(=O)CN(C)C(=O)C2CC(=O)N(CCc3ccc(OC)c(OC)c3)C2)cc1 (stereo unspecified)	.	9%	34%	-8	5	.
CN(C)CCCOc1cccc(Oc2ccccc2)c1	?	56µM*	?	-4	-5	14µM*
C[C@]12CC[C@H](O)CC1=CCC1C2CC[C@@]2(C)C1CC[C@@H]2NCc1ccccc1 (stereo partly specified)	.	.	.	0	-1	.
Cc1cc(C(=O)CSc2nnnn2-c2ccccc2)c(C)n1-c1ccc2c(c1)OCO2	-32%	-22%	19%	-22	-3	?
CCCCn1c(NCc2ccc(N(C)C)cc2)nc2ccccc21	40µM*	40µM*	?	?	-8	?
COc1ccc2nc(SCC(N)=O)[nH]c2c1	4%	-2%	36%	-2	12	-25%[12.7 µM]
COc1cc(C(CCN2CCCC2)c2c(OC)cc(OC)c3c2OC(=O)CC3c2ccc(N(C)C)cc2)cc(OC)c1OC (stereo unspecified)	.	28µM*	?	.	.	.
COc1ccc(NC(=O)N2CCCC3(CCN(C(=O)c4cc(C(F)(F)F)cc(C(F)(F)F)c4)CC3)C2)cc1	.	.	.	.	.	6%[12.7 µM]

Compound activity (PubChem BioAssay)
